# The list is not random: actives were taken first. Their share in the collection is about 1.6%.
# KCNQ2 inh – inhibitors of rat KCNQ2 potassium channel; O88943; CHO-K1 KCNQ2, FluxOR thallium flux, 20 min; hits give low values; B-score at 10 µM; hit rate 1.1% among 310,000;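 active means fluorescence ratio B-score at most minus 3 library SDs, with starting brightness B-score within 2 library SDs, cut at about -5.5 in these data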
# KCNQ2 enhance – KCNQ2 (rat) channel potentiation; O88943; CHO-K1 KCNQ2, FluxOR thallium flux fluorescence; hits give high values; B-score at 10 µM; hit rate 0.54% among 310,000;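 active means fluorescence ratio B-score at least 3 SD of library B-scores, with initial fluorescence B-score within 3 of them, cut at about 5.3 in these data; same plate scores as AID 2156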;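 further: B-score of peak minus minimum over baseline fluorescence ratio after K+ and Tl+ stimulus; positive B-score means potentiation of KCNQ2 with more thallium influx and brighter signal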
# Numbers without * were called inactive; i = inactive; . = no result given; ! = not confirmed by another sample.
SMILES,KCNQ2 inh,KCNQ2 enhance
O=C(N/N=C/c1ccc(O)c(Br)c1)c1cc2c(ccc3ccccc32)o1,i,.
Cc1c(O)cccc1C(=O)N[C@@H](CSc1ccccc1)[C@H](O)CN1C[C@H]2CCCC[C@H]2C[C@H]1C(=O)NC(C)(C)C,-5.7*!,-5.7
O=C(NN1C(=O)/C(=C/c2ccc(O)cc2)SC1=S)c1ccccc1O,-6*,-6
COc1ccc(-n2ncc3c2CC(C)(C)CC3NC(=O)c2c(C)cc(=O)oc2C)cc1 (configuration not stated),i,.
Cc1[nH]n(-c2ncc(-c3ccccc3)s2)c(=O)c1C(c1ccc(Cl)cc1)C(C#N)C#N (configuration not stated),-7.2*,-7.2
Cc1ccc(Cl)c(OCCCN(C)Cc2ccccc2)c1,i,.
O=C(CSc1nnc(-c2cccnc2)n1Cc1ccco1)c1ccc2ccccc2c1,i,.
Cc1occc1C(=O)NC(C)c1ccc2c(c1)OCO2 (configuration not stated),i,.
COc1cc(CNC2CCCC2)cc(Cl)c1OCc1ccc(F)cc1,i,.
CCOc1ccc(OCCC(=O)OCC(=O)Nc2ccc(N3CCOCC3)cc2)cc1,i,0.66
C[C@]12CCC[C@H](O1)c1c(cc3c(c1O)C(=O)c1c(O)cc(O)cc1C3=O)O2,i,.
COc1cccc(NC(=O)CN(C)C(=O)CN2C(=O)c3ccc([N+](=O)[O-])cc3C2=O)c1,i,.
Cc1cc(C)c2nc(N(CCCN(C)C)C(=O)C3=COCCO3)sc2c1,i,.
CC12CCC(=O)N1C(C(=O)NCc1ccccc1Cl)CS2 (configuration not stated),-5.8*,-5.8
O=C(OCC(O)COc1ccccc1)c1ccc([N+](=O)[O-])cc1 (configuration not stated),i,0.02
CCc1ccc(NC(=O)C2CCCCC2C(=O)O)cc1 (configuration not stated),i,0.17
Cc1cccc(N2CCN(C(=S)NCCc3ccccc3)CC2)c1C,i,.
CN1CCN(C(=S)c2cn(CCOc3ccccc3F)c3ccccc23)CC1,i,.
COc1cc(C(=O)NCc2ccc(S(N)(=O)=O)cc2)ccc1OCC(=O)Nc1cccc(C(F)(F)F)c1,i,0.37
Cc1ccc(-c2cc(C(=O)NCc3ccccn3)c3ccccc3n2)cc1C,-6.1*,-6.1
COc1ccc(-c2cc(C(=O)N3CCCC3)c3ccccc3n2)cc1,i,.
S=c1[nH]c(-c2ccc(Cl)cc2)cs1,i,19*
O=C(CSc1nc2ccccc2c(=O)n1NC(=O)Cc1ccccc1)NCc1ccccc1,i,0.8
Nc1c2c(nc3sc4c(c13)CCCCC4)CCCCC2,i,.
CC1CC(C)CN(S(=O)(=O)N2CCC(C(=O)NCCc3ccccc3)CC2)C1 (configuration not stated),i,0.64
SMILES,KCNQ2 inh,KCNQ2 enhance
CC(NC(=O)Nc1ccc(Cl)cc1)c1ccc2c(c1)OCO2 (configuration not stated),i,.
Cc1ccccc1C(=O)O/N=C/c1c(N2CCOCC2)n(C)c2ccccc12,-7.6*,-7.6
COCC1CCCCN1C(=O)c1cccc(OC2CCN(C(=O)C3CC3)CC2)c1 (configuration not stated),i,.
CC(=O)SC(C[N+](=O)[O-])c1cn(C(C)=O)c2ccccc12 (configuration not stated),-5.6*,-5.6
COc1cccc(N2CCN(C(=O)C3CCC(=O)N(C4CCCCCC4)C3)CC2)c1 (configuration not stated),i,.
Cc1cccc2c1OCC/C2=N\NC(=O)COc1ccccc1,-7.3*,-7.3
Cc1ccc(-c2cc(C(=O)N3CCN(c4ccc(F)cc4)CC3)c3ccccc3n2)o1,-6*,-6
COc1ccc(C(=O)NCc2ccc3c(c2)CCO3)cc1,i,.
Cc1cc(C(F)(F)F)nn1Cc1n[nH]c(=S)n1-c1ccc(F)cc1,i,0.62
O=C(CCNS(=O)(=O)c1ccc(Br)s1)NCc1ccc(F)cc1,i,0.09
Cc1cccc(C(=O)Nc2ccc(C(=O)/C=C/c3cccnc3)cc2)c1,i,.
CCCCSc1nc(C)cc(SCC(=O)N/N=C/c2cccc(OC)c2O)n1,i,6.3*
O=C(O)C1C2CCC(C2)C1C(=O)N1CCCC1 (configuration not stated),i,.
O=C(Nc1nnc(S(=O)(=O)N2CCCCC2)s1)c1cccc(Br)c1,i,.
CC(=N\Nc1ccccc1)/C(=N/O)C(=O)Nc1ccccc1,-6*,-6
C=CCN1C(=O)/C(=C\c2ccco2)C(C(=O)OC)=C1C,i,0.71
O=C(CNC(c1ccccc1)c1ccccc1)Nc1ccccc1F,i,.
O=C1CC(c2ccccc2)=Nc2ccccc2N1Cc1ccccc1,-6.2*,-6.2
Cc1cc2cc(C(c3nnnn3C(C)(C)C)N(Cc3ccco3)CC3CCCO3)c(=O)[nH]c2cc1C (configuration not stated),i,0.49
CN(CC(=O)Nc1ccccc1Cl)C(=O)Cn1cc(C(F)(F)F)cc(Cl)c1=O,i,0.61
CC(=O)N(CC(=O)O)c1ccccc1,i,0.66
O=C(N/C(=C\c1cccc(Br)c1)C(=O)N1CCCCC1)c1ccco1,i,.
COc1cc(NC(=O)COC(C)=O)c(C)cc1[N+](=O)[O-],i,.
Cc1cc(Nc2ccccc2)n(-c2cccc(Cl)c2)n1,-6*,-6
O=C(CCC(=O)c1cccs1)NCc1cccc(Cl)c1,-6.3*,-6.3
SMILES,KCNQ2 inh,KCNQ2 enhance
Cc1ccc(-n2c(C(C)C)nc3oc4ccccc4c(=O)c3c2=O)cc1,i,.
COc1cc2cc(C(c3nnnn3C3CCCC3)N3CCCCCC3)c(=O)[nH]c2cc1OC (configuration not stated),-11*,-11
Cc1cccc(COCC(Cc2ccccc2)N2CCN(C(=O)c3cc(Cl)cc(Cl)c3)CCC2=O)c1 (configuration not stated),i,.
COc1ccc(/C=C/C(=O)NCC(=O)N=Nc2c(O)[nH]c3ccc([N+](=O)[O-])cc23)cc1,i,.
Cc1coc2c1C(=O)C(=O)c1c-2ccc2c1CCCC2(C)C,i,.
Cc1c(C(=O)NC(C)C)c(-c2ccccc2)nn1-c1ccccc1,i,.
CCOC(=O)c1ccccc1NC(=O)N1CCn2c(C)ccc2C1CC (configuration not stated),-6.2*,-6.2
Cc1ccn2c(=O)c(C(=O)NC3CCCCC3C)c(O)nc2c1 (configuration not stated),i,.
Cc1cccc(C)c1NC(=O)c1sccc1SCc1cccc(C(F)(F)F)c1,i,.
O=C(COc1ccc(C(=O)NCCN2CCOCC2)cc1)Nc1cccc(C(F)(F)F)c1,-5.7*,-5.7
NC(=O)CC(NC(=O)c1ccc(Br)cc1)c1ccc(N2CCCCCC2)c([N+](=O)[O-])c1 (configuration not stated),i,0.95
Cn1c(SC(C(=O)Nc2ccc(F)cc2)c2ccccc2)nc2ccccc21 (configuration not stated),i,1.3
Cc1cccc(-n2cc(CN(C)Cc3nccn3C)c(-c3cccc(F)c3)n2)c1,-6.7*,-6.7
CCOC(=O)c1c(C)[nH]c(C)c1S(=O)(=O)N1CCOCC1,i,.

# Source: PubChem (Johns Hopkins Ion Channel Center)
